{
  "source": "PubChem BioAssay (NCI)",
  "note": "This is part of a sample that, as a whole, favours compounds with a hit. Of some 83,000 tested, about 20% had one in any assay.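 Method: cells in 96-well plates; compound added at one concentration; 48 h incubation; percent growth measured; values under 10 scored active.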 A number with no mark means an inactive call. The source made the active and inactive calls.",
  "data": [
    {"test_system": "MDA-MB-468 breast", "assay": "NCI-60 one-dose screen, 48 h (100 = growth as untreated, 0 = no growth, -100 = all killed)", "settings": "10 µM unless noted", "values": [
      {"smiles": "O=S(=O)(Nc1ccc(F)cc1F)c1ccc(-c2cnc(C3CC3)o2)cc1", "growth": "2.58% (active)"},
      {"smiles": "Cc1ccc(-c2csc(NC(=O)CN3CCN(c4cc5c(cc4F)c(=O)c(C(=O)O)cn5C4CC4)CC3)n2)cc1", "growth": "3.21% (active)"},
      {"smiles": "CN(CCCN(C)CCC1CCCCC1)CCC1CCCCC1", "growth": "-76.1% (active)"},
      {"smiles": "CCOC(=O)C(=Cc1ccccc1[N+](=O)[O-])C(=O)OCC", "growth": "34.3%"},
      {"smiles": "COc1ccc(-c2csc(NC(=O)CSc3nc(-c4ccccc4)cc(=O)[nH]3)n2)cc1", "growth": "14.9%"},
      {"smiles": "CC1=C([Se]CC(OC(=O)[C@@H](CO)NC(=O)OC(C)(C)C)C(=O)NCCCCCC(=O)OCc2ccccc2)C(=O)c2ccccc2C1=O", "note": "(stereo not given in full)", "growth": "-83.7% (active)"},
      {"smiles": "COc1cc(/C=C/c2cc(/C=C/c3ccc(O)c(OC)c3)n(C(=O)Nc3ccccc3Cl)n2)ccc1O", "growth": "-24.2% (active)"},
      {"smiles": "c1cc[c]([Bi]([c]2ccccc2)[c]2ccccc2)cc1", "growth": "84.7%"},
      {"smiles": "O=C1CNc2cc(Cl)ccc2N1", "growth": "117%"},
      {"smiles": "COc1ccc(CNc2c3ccccc3nc3ccccc23)cc1F", "growth": "-18.7% (active)"},
      {"smiles": "FC(F)(F)c1ccc(-c2cnc(Br)nc2NC2CCCCCC2)cc1", "growth": "12.6%"},
      {"smiles": "N#Cc1c2c(nc3n[nH]c(N)c13)CCCC2", "growth": "93.6%"},
      {"smiles": "CNC(=O)c1[nH]cc(-c2ccccc2)c1-c1cc(OC)c2c(c1OC)OCO2", "growth": "100%"},
      {"smiles": "COc1ccc(CCOc2cc3c(cc2OC)CCN(C(=O)NCc2cocn2)C3c2ccc(C)cc2C)cc1", "note": "(stereo not given)", "growth": "3.86% (active)"},
      {"smiles": "CCOC(=O)CSc1nc2ccccc2c(=O)n1Cc1ccc(S(N)(=O)=O)cc1", "growth": "105%"},
      {"smiles": "Cc1ccccc1C(=O)NN", "growth": "121%"},
      {"smiles": "N#C/C(=C\\C=C\\c1ccc(-c2cc(Cl)ccc2Cl)o1)c1nc2ccccc2s1", "growth": "109%"},
      {"smiles": "O=C1c2ccccc2CCC12OC2c1cn(-c2ccccc2)nc1-c1ccc(Cl)cc1", "note": "(stereo not given)", "growth": "92.5%"},
      {"smiles": "Cc1cccc(NCS(=O)(=O)O)c1", "growth": "93.7%"},
      {"smiles": "CC1=C(C(=O)/C=C/c2ccc(N(C)C)cc2)C(c2ccccc2)NC(=S)N1", "note": "(stereo not given)", "growth": "102%"},
      {"smiles": "CC(=O)O[C@H]1CC[C@@]2(C)[C@@H](CC[C@@H]3[C@@H]2CC[C@@]2(C)[C@H]3CC[C@]2(O)C(C)=O)C1", "growth": "94.1%"},
      {"smiles": "COc1ccc(C2C3=C(COC3=O)N(CCO)c3cc4c(cc32)OCCO4)cc1OC", "note": "(stereo not given)", "growth": "-32.1% (active)"},
      {"smiles": "Cc1ccc(-c2nc(N3CCCNCC3)c3oc(-c4ccccc4)nc3n2)cc1", "growth": "-76.2% (active)"},
      {"smiles": "CN1CCN(Cc2ccc(NC(=O)c3cncc(C#Cc4ncc5cnccn45)c3)cc2C(F)(F)F)CC1", "growth": "86.7%"},
      {"smiles": "N/C(=N\\C(N)=N\\c1nc2ccccc2s1)c1cccc(F)c1", "growth": "92.9% [5 µM]"},
      {"smiles": "COc1ccc(-c2nc3c(ncc4ccc(=O)[nH]c43)s2)cc1", "growth": "62.9%"},
      {"smiles": "O=C(Nc1ccc(Br)cc1F)c1cc(Br)ccc1O", "growth": "-13.6% (active)"},
      {"smiles": "C#Cc1cccc(Nc2nc(Cl)nc3cc(NC(=O)CCl)ccc23)c1", "growth": "-71% (active)"},
      {"smiles": "CCCCCN1C=C/C(=C\\C(=O)N(C)c2ccc(OC(F)(F)F)cc2)c2ccccc21", "growth": "80.4%"},
      {"smiles": "O=C(NN(C(=O)c1ccccc1)c1cccs1)c1ccccc1", "growth": "103%"},
      {"smiles": "CCCCCCCCCCSc1ncnc2nc[nH]c12", "growth": "8.95% (active)"},
      {"smiles": "CCCCCCCCCc1cc[n+](CC(=O)c2ccc([N+](=O)[O-])cc2)cc1", "growth": "-18.6% (active)"},
      {"smiles": "CS(=O)(=O)Nc1cncc(-c2ccc3ncnc(Nc4cncc(Cl)c4)c3c2)c1", "growth": "16.7%"},
      {"smiles": "O=C(CC(=O)c1ccccc1F)Nc1ccc([N+](=O)[O-])cc1", "growth": "90.9%"},
      {"smiles": "CC1(/C=N/NC(N)=S)NC(=O)NC1=O", "note": "(stereo not given)", "growth": "102%"},
      {"smiles": "O=C(CN1CCCCC1)Nc1nc(-c2cc3ccccc3oc2=O)cs1", "growth": "96.3%"},
      {"smiles": "COc1ccc(-c2c(N)n[nH]c2-c2cc(OC)c(OC)c(OC)c2)cc1", "growth": "-0.0987% (active)"},
      {"smiles": "C/C(=N/Nc1nc2ccccc2n1C)c1ccccn1", "growth": "-41.9% (active)"},
      {"smiles": "CCS(=O)(=O)OCCCl", "growth": "94.9%"},
      {"smiles": "C=C1CCC2C(C)(CO)C(O)CCC2(C)C1C/C=C1/C(=O)OCC1O/C=C/c1ccccc1", "note": "(stereo not given)", "growth": "80.5%"}
    ]}
  ]
}
